According to PubChem BioAssay:
Calls of active or inactive are those of the source.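 How the source made its calls: active means viability loss from added drug above about 55%, and viability with drug at most 40%, in both replicates (limit read from the data, passing the limit was not always enough); inconclusive means both conditions met in only one replicate; inactive means neither replicate meets both conditions.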

experiment: MRP1 drug-resistance reversers in H69AR cells – cell-based, doxorubicin co-treatment, pilot screen (AID 601); settings: H69AR cells + 2 uM doxorubicin, CellTiter-Glo, 72 h; at 10 µM; stronger effect = higher value

SMILES | differential viability (reversal)
CCOc1ccc2nc(SCC(=O)Nc3ncccn3)[nH]c2c1 | 18.1% (inactive)
O=C(NCc1ccccn1)c1cc(-n2cnnc2)ccc1Cl | -1.2% (inactive)
OCC(O)CN1CCN(c2ccccc2)CC1 (stereo not given) | -1.6% (inactive)
CCCc1cc(=O)[nH]c(Nc2ccc(OC)c(Cl)c2)n1 | -7.59% (inactive)
O=C(O)c1ccc(CSc2ncn[nH]2)cc1 | -6.27% (inactive)
O=C(NCc1ccc2c(c1)OCO2)C1CCC(CNS(=O)(=O)c2ccccc2)CC1 (stereo not given) | -1.49% (inactive)
NC(CO)C(=O)NNCc1ccc(O)c(O)c1O (stereo not given) | 8.12% (inactive)
CCCCCc1nnc(NC(=O)Cc2cccs2)s1 | 10.7% (inactive)
O=C(NCCN1CCOCC1)c1ccc(CS(=O)(=O)Cc2ccccc2F)o1 | 0.59% (inactive)
CC1(C2(O)CC(c3ccccc3)ON2)CCCCC1 (stereo not given) | -0.32% (inactive)
CCOC(=O)N1CCC(n2c(=S)[nH]c3cc(OC)c(OC)cc3c2=O)CC1 | -2.02% (inactive)
O=S(=O)(NCc1cn2ccccc2n1)c1cc(F)ccc1F | 9.41% (inactive)
O=C(CCNNC(=O)c1ccncc1)NCc1ccccc1 | 6.55% (inactive)
CC(OC(=O)c1ccco1)C(=O)NCc1cccs1 (stereo not given) | -5.53% (inactive)
C(=N/n1c2ccccc2c2ccccc21)/c1ccco1 | -3.11% (inactive)
CCCCC[C@H](O)/C=C/C1=C(CCCCCCC(=O)O)C(=O)CC1 | -9.49% (inactive)
CCOC(=O)C1CCN(C(=O)COc2ccc(S(=O)(=O)NC(C)C)cc2Cl)CC1 | -15.3% (inactive)
Nn1c(SCC(=O)NC2CCCCC2)nnc1-c1ccc(Cl)cc1 | 8.96% (inactive)
Cc1nnc(C)c2c(C)n(Cc3ccc4c(c3)OCO4)c(C)c12 | 6.03% (inactive)
CCOC(=O)c1cc(-c2ccccc2)sc1N | 3.5% (inactive)

SMILES | differential viability (reversal)
O=C(Nc1nc(-c2cccs2)cs1)c1cccc(S(=O)(=O)N2CCCCC2)c1 | -5.37% (inactive)
c1cc2c(cc1Cn1cnnn1)OCO2 | 12.3% (inactive)
Cc1cc(C)cc(NC(=O)CN(C)S(=O)(=O)c2cnc[nH]2)c1 | 8.86% (inactive)
CC(=O)[C@@]1(O)CC[C@H]2[C@@H]3C[C@H](C)C4=CC(=O)C=C[C@]4(C)[C@@]3(F)[C@@H](O)C[C@@]21C | -9.97% (inactive)
O=S(=O)(Nn1cnnc1)c1ccccc1Cl | -3.4% (inactive)
CNC(=O)NCCN1CCCC1=O | 14.5% (inactive)
CC(=O)c1ccccc1NS(=O)(=O)c1c(C)nn(-c2ccccc2)c1C | -5% (inactive)
Cc1onc(-c2c(F)cccc2Cl)c1C(=O)Nc1nc2c(s1)CCCC2 | -27% (inactive)
Cc1nc2ccc(S(=O)(=O)NCC(=O)N3CCCCC3)cc2s1 | 2.37% (inactive)
CCN1CCN(C(=O)N[C@@H](C(=O)N[C@@H]2C(=O)N3[C@@H]2SC(C)(C)[C@@H]3C(=O)O)c2ccccc2)C(=O)C1=O | -13.4% (inactive)
COc1ccc2cnn(-c3ccccc3C)c(=O)c2c1OC | -1.29% (inactive)
Cc1ccc(S(=O)(=O)N2CCN(C(=O)CSc3nc4ccccc4c(=O)[nH]3)CC2)c(C)c1 | 16.8% (inactive)
C=CCN1C(=O)CS/C1=N/c1nccs1 | 1.4% (inactive)
CCCC(=O)Nc1ccc(C(=O)O)cc1NC(=O)CCC | -23% (inactive)
CCCC(=O)Nc1cnc(NC(=O)c2cccc(F)c2)cc1C | 6.15% (inactive)
Cc1cc(C)n2nc(SCC(=O)N(C)Cc3ccccc3)nc2n1 | -20.2% (inactive)
CCc1[nH]nc2c1C1(CCN(C(=O)OCc3ccccc3)CC1)C(C#N)=C(N)O2 | -0.55% (inactive)
CCOc1ccc(N2CC(C(=O)NCCc3ccc(OC)c(OC)c3)CC2=O)cc1 (stereo not given) | 3.03% (inactive)
O=C(COC(=O)CCC1CCCC1)Nc1ccc(Cl)cn1 | 5.36% (inactive)
c1ccc(-c2oc3ncnc(NCCN4CCOCC4)c3c2-c2ccccc2)cc1 | 40.4% (inactive)

same assay, conditions: H69AR cells + 2 uM doxorubicin, CellTiter-Glo, 72 h; measured here: viability with 2 uM doxorubicin; at 10 µM; stronger effect = lower value

SMILES | viability [%]
CCOc1ccc2nc(SCC(=O)Nc3ncccn3)[nH]c2c1 | 86.6
O=C(NCc1ccccn1)c1cc(-n2cnnc2)ccc1Cl | 102
OCC(O)CN1CCN(c2ccccc2)CC1 (stereo not given) | 94.5
CCCc1cc(=O)[nH]c(Nc2ccc(OC)c(Cl)c2)n1 | 78.2
O=C(O)c1ccc(CSc2ncn[nH]2)cc1 | 101
O=C(NCc1ccc2c(c1)OCO2)C1CCC(CNS(=O)(=O)c2ccccc2)CC1 (stereo not given) | 93.7
NC(CO)C(=O)NNCc1ccc(O)c(O)c1O (stereo not given) | 90.5
CCCCCc1nnc(NC(=O)Cc2cccs2)s1 | 90.8
O=C(NCCN1CCOCC1)c1ccc(CS(=O)(=O)Cc2ccccc2F)o1 | 107
CC1(C2(O)CC(c3ccccc3)ON2)CCCCC1 (stereo not given) | 84.4
CCOC(=O)N1CCC(n2c(=S)[nH]c3cc(OC)c(OC)cc3c2=O)CC1 | 59.1
O=S(=O)(NCc1cn2ccccc2n1)c1cc(F)ccc1F | 87.2
O=C(CCNNC(=O)c1ccncc1)NCc1ccccc1 | 87
CC(OC(=O)c1ccco1)C(=O)NCc1cccs1 (stereo not given) | 103
C(=N/n1c2ccccc2c2ccccc21)/c1ccco1 | 89.6
CCCCC[C@H](O)/C=C/C1=C(CCCCCCC(=O)O)C(=O)CC1 | 102
CCOC(=O)C1CCN(C(=O)COc2ccc(S(=O)(=O)NC(C)C)cc2Cl)CC1 | 106
Nn1c(SCC(=O)NC2CCCCC2)nnc1-c1ccc(Cl)cc1 | 82.7
Cc1nnc(C)c2c(C)n(Cc3ccc4c(c3)OCO4)c(C)c12 | 74.8
CCOC(=O)c1cc(-c2ccccc2)sc1N | 77.8

SMILES | viability [%]
O=C(Nc1nc(-c2cccs2)cs1)c1cccc(S(=O)(=O)N2CCCCC2)c1 | 72.2
c1cc2c(cc1Cn1cnnn1)OCO2 | 92.7
Cc1cc(C)cc(NC(=O)CN(C)S(=O)(=O)c2cnc[nH]2)c1 | 91.3
CC(=O)[C@@]1(O)CC[C@H]2[C@@H]3C[C@H](C)C4=CC(=O)C=C[C@]4(C)[C@@]3(F)[C@@H](O)C[C@@]21C | 103
O=S(=O)(Nn1cnnc1)c1ccccc1Cl | 92.7
CNC(=O)NCCN1CCCC1=O | 87.5
CC(=O)c1ccccc1NS(=O)(=O)c1c(C)nn(-c2ccccc2)c1C | 93.3
Cc1onc(-c2c(F)cccc2Cl)c1C(=O)Nc1nc2c(s1)CCCC2 | 104
Cc1nc2ccc(S(=O)(=O)NCC(=O)N3CCCCC3)cc2s1 | 85
CCN1CCN(C(=O)N[C@@H](C(=O)N[C@@H]2C(=O)N3[C@@H]2SC(C)(C)[C@@H]3C(=O)O)c2ccccc2)C(=O)C1=O | 105
COc1ccc2cnn(-c3ccccc3C)c(=O)c2c1OC | 108
Cc1ccc(S(=O)(=O)N2CCN(C(=O)CSc3nc4ccccc4c(=O)[nH]3)CC2)c(C)c1 | 68.2
C=CCN1C(=O)CS/C1=N/c1nccs1 | 97
CCCC(=O)Nc1ccc(C(=O)O)cc1NC(=O)CCC | 119
CCCC(=O)Nc1cnc(NC(=O)c2cccc(F)c2)cc1C | 82.6
Cc1cc(C)n2nc(SCC(=O)N(C)Cc3ccccc3)nc2n1 | 102
CCc1[nH]nc2c1C1(CCN(C(=O)OCc3ccccc3)CC1)C(C#N)=C(N)O2 | 85.8
CCOc1ccc(N2CC(C(=O)NCCc3ccc(OC)c(OC)c3)CC2=O)cc1 (stereo not given) | 91.4
O=C(COC(=O)CCC1CCCC1)Nc1ccc(Cl)cn1 | 93.2
c1ccc(-c2oc3ncnc(NCCN4CCOCC4)c3c2-c2ccccc2)cc1 | 32.9
